# Screens from PubChem BioAssay.
# KKLEB cytotox = cytotoxicity in KKLEB CF airway cells, primary screen, cytotoxicity control for CF NF-kB inhibitor project, cell-based, uHTS, fluorescence assay plates; KKLEB CF airway cells viability, ATPlite luminescence, overnight; hits give low values; cells stimulated with P. aeruginosa culture filtrate; activity change (cytotoxicity), % at 5 µM; 360,000 compounds, 0.36% hits;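 active means corrected activity change at or below -50% at 5 µM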
# HIF-2a block = HIF-2a reporter inhibitors, primary screen, luminescence, 786-0 RCC cells. AID 624352, 2012. 786-0 RCC cells HIF-2a reporter, luciferase luminescence, overnight. 360,000 compounds, 0.72% hits. inhibition, % at 18.8 µM;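 active means inhibition of the luminescence signal of 40% or more relative to plate controls, in a single-dose primary screen at 18.75 µM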
# hiPSC survival = enhancers of single-cell hiPSC survival, primary screen, ATPlite luminescence | 100% = ROCK inhibitor wells, 0% = DMSO | survival enhancement, % at 20 µM | 360,000 compounds, 0.044% hits | AID 602274, 2012; in the data active means survival enhancement above about 18%;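 further: cells exposed to compounds for 16 hours before the ATP read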
# LGR2 inh = inhibitors of bursicon-induced LGR2 CRE-luciferase signal, primary screen, cell-based, HEK293, CRE-luciferase reporter, bursicon stimulation; bursicon-stimulated, 4 h; Drosophila bursicon receptor LGR2 (rickets); inhibition, % at 9.99 µM; 380,000 compounds, 0.35% hits;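 active means drop in luminescence signal, shown as inhibition above about 50% in the replicate tests, limit read from the data, passing the limit was not always enough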;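 further: agonist challenge used bursicon conditioned medium at about half maximal strength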
# TWEAK-Fn14 inh = inhibitors of TWEAK-Fn14 signaling, primary screen, luciferase reporter cells, uHTS; TWEAK-stimulated Fn14 reporter cells, luciferase luminescence, 8 h; inhibition, % at 10 µM; 360,000 compounds, 2% hits; AID 1159606, 2016; in the data active means inhibition above about 50%
# CF NFkB block = inhibitors of PAF-induced NF-kB signaling, primary screen, cell-based, GFP fluorescence, uHTS | KKLEB NF-kB-GFP reporter, GFP fluorescence overnight | inhibition, % at 5 µM | 360,000 compounds, 0.86% hits | AID 588850, 2011;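 active means at least 50% inhibition at 5 µM, scaled per plate between neutral and stimulator controls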;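 further: PAF is a Pseudomonas aeruginosa culture filtrate used as stimulus; plate controls were PAF-stimulated DMSO wells for no effect and unstimulated DMSO wells for full effect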
# CF NFkB inh conf = inhibitors of PAF-induced NF-kB signaling, retest, confirmation, cell-based, GFP fluorescence, single concentration; KKLEB CF airway cells, overnight; AID 602472, 2012; shares compounds with CF NFkB block; 1,300 compounds, 64% hits; inhibition, % at 5 µM; in the data active means inhibition above about 40%;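 further: stimulus PAF is a Pseudomonas aeruginosa filtrate and not platelet activating factor; plate controls were DMSO wells with stimulus for no effect and unstimulated DMSO wells for full effect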
# An asterisk follows results filed as active; . = no result given. Only some compounds are listed: those with a hit (about 2.3% of all), similar ones and a draw of the others.
SMILES,KKLEB cytotox,HIF-2a block,hiPSC survival,LGR2 inh,TWEAK-Fn14 inh,CF NFkB block,CF NFkB inh conf
CC(=O)c1cc(O)c2ccccc2c1O,1.0,-152.2,-0.7,-11.0,-3.1,1.7,.
COc1cc([C@@H]2Oc3cc(C4Oc5cc(O)cc(O)c5C(=O)[C@H]4O)ccc3O[C@H]2CO)ccc1O (stereo partly drawn),13.2,3.3,2.0,.,10.5,50.9*,8.5
CC(=O)Nc1nc(C)c(-c2csc(Nc3cccc(C(C)=O)c3)n2)s1,-44.1,-10.4,-0.2,-1.8,22.6,80.8*,81.8*
COc1ccc(N(CC(=O)NCCSc2ccccn2)S(C)(=O)=O)cc1,5.1,4.1,-1.3,-8.1,-0.7,-0.1,.
Cc1ccnc(NC(=O)c2ccc([N+](=O)[O-])o2)c1,2.8,-137.5,-1.8,.,-0.5,51.2*,19.7
COc1cccc(NC(=O)N[C@@H]2CC[C@@H](CC(=O)NCc3ccncn3)O[C@H]2CO)c1,.,.,.,13.0,.,.,.
COc1ccc(NC(=O)Cn2ncc(Cl)c(Cl)c2=O)cc1S(=O)(=O)N1CCOCC1,-14.2,37.3,10.7,-14.4,73.6*,54.6*,18.0
CCCCNC(=O)c1cccc2c(=O)c(C)c(-c3ccccc3)oc12,-4.8,14.3,0.1,16.1,19.6,19.9,.
O=c1[nH]c(C2CCN(S(=O)(=O)c3ccc4c(c3)OCCO4)CC2)nc2c1nnn2Cc1c(F)cccc1Cl,-0.1,22.3,0.0,-17.0,54.8*,68.1*,81.6*
O=C(C[C@@H]1CC[C@H]2[C@@H](COC[C@H](O)CN2Cc2cccc(-c3ccncc3)c2)O1)N1CCCCC1,.,.,.,-3.0,.,.,.
COc1cccc2c(SCC(=O)N/N=C/c3ccccc3)cc(C)nc12,-29.0,31.3,-2.1,-5.1,21.1,54.5*,60.6*
COc1ccc(-c2cc(NC=O)c3ncc(-c4cc(OC)c(OC)c(OC)c4)n3c2)cc1,-28.5,-29.9,-1.4,-25.2,25.4,51.8*,69.7*
O=C(N[C@H]1CC[C@H](CCn2cc(C3CCCC3)nn2)O[C@@H]1CO)c1cccnc1,.,.,.,-5.9,.,.,.
Cc1noc(C)c1NC(=O)N(C)C[C@H]1Oc2ccc(NS(=O)(=O)c3cccs3)cc2CC(=O)N([C@H](C)CO)C[C@@H]1C,.,.,.,-10.8,.,.,.
Clc1ccc(Cn2ncc3c(N4CCN(c5ccccc5)CC4)ncnc32)cc1,-35.6,-29.2,-0.8,4.9,101.7*,90.6*,99.7*
Cn1nnnc1SC1CC(=O)N(c2ccccc2)C1=O (stereo not drawn),-9.0,15.0,0.2,-15.4,-11.8,1.2,.
O=c1c(O)c(-c2ccccc2)oc2cc(O)cc(O)c12,6.4,-97.2,-2.8,-24.4,55.4*,59.6*,62.0*
CCN(CC)c1ccc2c(C)c(CO)c(=O)oc2c1,4.5,-42.3,0.3,-26.4,-18.6,-32.2,.
CCC1=Nc2cc(C(=O)NCc3ccco3)ccc2Sc2ccc(C)cc21,-27.6,35.0,1.7,.,11.8,51.5*,79.6*
CCOC(=O)c1c(C)cc2c(CO)n[nH]c(=O)c2c1C,-14.4,10.0,-0.9,18.1,28.8,50.7*,47.8*
O=C(C1CCCC1)N1CC[C@@H]2[C@@H](CO)Nc3ccc(Br)cc3[C@@H]21,.,.,.,1.8,.,.,.
CC(=O)OCC1OC(n2ccc3ccccc32)C(OC(C)=O)C(OC(C)=O)C1OC(C)=O (stereo not drawn),10.1,6.2,5.1,.,-2.1,1.6,.
N#C[C@@H]1[C@H](c2ccc(C#Cc3ccccc3F)cc2)[C@H](CO)N1C(=O)C1CCCC1,.,.,.,21.7,.,.,.
COc1cccc(-c2cnc3c(NC=O)cc(-c4ccc(OC)cc4OC)cn23)c1,-40.0,-9.7,-3.9,-28.1,20.6,63.2*,76.0*
O=C(NCCc1ccccc1)c1coc(=O)c(Br)c1,4.3,8.9,-0.1,-39.0,78.3*,69.0*,75.7*
SMILES,KKLEB cytotox,HIF-2a block,hiPSC survival,LGR2 inh,TWEAK-Fn14 inh,CF NFkB block,CF NFkB inh conf
CN1C(=O)c2cc(NS(=O)(=O)c3ccc(F)cc3)ccc2OC[C@H]2O[C@H](CC(=O)NCC(F)(F)F)CC[C@@H]21,.,.,.,2.9,.,.,.
COc1ccc2c3c(n(C)c2c1)[C@H](CO)N(C)CC31CN(S(=O)(=O)c2cccc(F)c2)C1,.,.,.,-4.9,.,.,.
CCOC(=O)/C=C/c1cnn(-c2ccccc2)c1,5.5,-142.0,-0.1,-59.1,-23.5,4.5,.
O=C(NCc1ccc(F)cc1)[C@H]1[C@H](CO)[C@H]2Cn3c(cccc3=O)[C@H]2N1CC1CC1,.,.,.,4.9,.,.,.
CC(/C=N/n1c(-c2cccnc2)n[nH]c1=S)=C\c1ccccc1,13.5,-6.7,8.8,.,5.6,12.3,.
Fc1cccc(Cc2c(-c3ccco3)nc3ccc(Cl)cn23)c1,2.4,-30.0,-3.8,.,54.0*,63.2*,-40.9
O=C1/C(=C/c2ccccc2F)SC(=S)N1CCC(=O)N1CCCCC1CCO (stereo not drawn),1.2,4.0,-0.7,20.4,8.4,-1.2,.
N/C(=N\OC(=O)c1cccc(F)c1)c1ccccc1,3.9,-171.6,0.1,7.1,-11.0,-4.1,.
CCOc1ccc(CCN2C(=S)N([C@@H](Cc3ccc(O)cc3)CN3CCC[C@@H]3CN3C(=S)NC[C@@H]3CC(C)C)C[C@@H]2Cc2ccc(O)cc2)cc1,-16.3,-48.4,-1.4,2.3,46.1,55.4*,-15.0
COc1ccc(OC)c(Nc2ncnc3ccc(Br)cc23)c1,-24.0,32.7,-0.4,28.4,36.1,53.6*,68.2*
O=C(Nc1ccccc1)Nc1cc(Cl)cc(Cl)c1,-45.0,-157.7,-0.2,.,40.9,48.5,.
CC(C)C[C@H]1CNC(=S)N1CC1CCCN1C[C@H](Cc1ccc(O)cc1)N1C[C@H](Cc2ccccc2)N(CC2CCCCC2)C1=S (stereo partly drawn),7.9,-3.6,-4.0,17.0,1.4,-12.4,.
CCCCN(C)C(=O)c1ccc(Nc2nc(C(N)Cc3ccc(C(F)(F)F)cc3)cs2)nc1 (stereo not drawn),-43.7,0.7,-4.6,10.3,2.8,50.9*,20.1
C[C@H]1CN([C@@H](C)CO)C(=O)c2cc(NC(=O)Nc3ccc(C(F)(F)F)cc3)ccc2O[C@H]1CN(C)S(=O)(=O)c1ccc(F)cc1,.,.,.,-5.2,.,.,.
CNc1ccccc1C(=O)OC(C)C(=O)Nc1ccc(Cl)cn1 (stereo not drawn),-7.8,-186.1,0.0,35.4,25.6,69.0*,33.9
CC1(C)O[C@@H]2C[C@H]3[C@@H]4C[C@H](F)C5=CC(=O)C=C[C@]5(C)[C@@]4(F)[C@@H](O)C[C@]3(C)[C@]2(C(=O)CO)O1,24.7,21.4,3.8,31.9,-25.6,72.6*,24.6
CC(=O)OCC(=O)C1(O)CCC2C3CC(C)C4=CC(=O)C=CC4(C)C3C(O)CC21C (stereo not drawn),44.6,17.9,5.1,7.9,3.7,65.4*,4.3
